Structures are written as SMILES. The source made the active and inactive calls. The calls were made as follows: active = hit-call score of the fitted dose curve at least 0.9, where 1 is the maximum; inactive = score below 0.9.

Read-out in this assay: Epidermal growth factor receptor (EGFR), EGFR (gene 1956)
The assay can be described thus: BSK_hDFCGF_EGFR: BioMAP Diversity Plus: hDFCGF Assay for Epidermal growth factor receptor (EGFR) Biomarker Activity (AID 2283057). The settings on record: primary human foreskin fibroblasts; actives raise or lower the signal. How it is done: BSK_hDFCGF is a cell-based, multiplexed-readout assay that uses foreskin fibroblast, a human skin primary cell, with measurements taken at 24 hours after chemical dosing in a 96-well plate.BSK_hDFCGF_EGFR is an assay component measured in the BSK_hDFCGF assay. It measures EGFR antibody related to regulation of gene expression using ELISA technology.Data from the assay component BSK_hDFCGF_EGFR was analyzed into 1 assay endpoint. This assay endpoint, BSK_hDFCGF_EGFR, was analyzed with bidirectional fitting relative to DMSO as the negative control and baseline of activity. Using a type of binding reporter, gain or loss-of-signal activity can be used to understand changes in the signaling as they relate to the gene EGFR. Furthermore, this assay endpoint can be referred to as a primary readout, because this assay has produced multiple assay endpoints where this one serves a signaling function. To generalize the intended target to other relatable targets, this assay endpoint is annotated to the kinase intended target family, where the subfamily is receptor tyrosine kinase.
The levels of cell surface (or secreted, indicated by the prefix "s") biomarker endpoints were measured by ELISA. Overt cytotoxicity to cells in confluent adherent cultures (all systems other than the BT system) was assessed by measuring total protein levels using sulforhodamine B (SRB) staining in parallel cultures at the time of biomarker measurements, indicated as SRB endpoints. For proliferation assays for adherent cell types, individual cell types are cultured at sub-confluence and relative cell numbers quantified by SRB staining at time points optimized for each system (48 h: 3C and CASM3C systems; 72 h: BT and HDF3CGF systems; 96 h: SAg system). SRB was performed by staining cells with 0.1% SRB after fixation with 10% TCA and reading wells at 560 nm.Viability and proliferation of PBMC (T cells) was quantified by Alamar Blue reduction for the SAg and BT systems. For PBMC viability (referred to as PBMC Cytotoxicity within the assay endpoint names), cells were plated (75,000/well in a 96-well plate) and then chemical samples added for 1 h before addition of activators, SEB and TSST-1 (20 ng/mL final concentration each). Cells were incubated for 90 h. Then, Alamar Blue (20 uL/well) (Invitrogen, Cat DAL1100) was added for 6 h, and the plates were read with a fluorescence microplate reader at 546/580 nm (excitation/emission). For PBMC proliferation, cells were plated and activated as above but incubated for only 16 h prior to addition of Alamar Blue. Plates were read after 6 h.
Take `OCCOCCOCCO`: the outcome was inactive.
In the case of `CCCCOC(=O)c1ccccc1`, the outcome was inactive.
The entry for `CNC(C)=O` is “inactive”.
With `OCc1c[nH]c2ccccc12` the entry was “inactive”; with `OCc1ccccc1`, “inactive”.
The entry for `FC(F)C(F)(F)COCC1CO1` (stereo not given) is “inactive”; for `NC(=O)N(O)[C@@H]1COc2cc(OCc3ccccc3)ccc21` it is “inactive”.
Consider `c1ccc2ncccc2c1`, for which the result was inactive.
With `Cc1nc(-c2ccccn2)ncc1C(=O)Nn1cc(C)c2cc(F)ccc21` the entry was “inactive”; with `C=CCc1cc(S(=O)(=O)c2ccc(O)c(CC=C)c2)ccc1O`, “inactive”; with `CCc1cccc(CC)c1N`, “inactive”.
With `CCCOc1ccc(S(=O)(=O)N2CCN(CC)CC2)cc1-c1nc2c(CC)n(Cc3ccccn3)nc2c(=O)[nH]1` the entry was “inactive”; with `CCCCN1C(=O)[C@@H]([C@H](O)C2CCCCC2)NC(=O)C12CCN(Cc1ccc(Oc3ccc(C(=O)O)cc3)cc1)CC2`, “inactive”.
On to `OCC(CO)(CO)CO`, for which the outcome was inactive.
In the case of `OCCC(F)(F)C(F)(F)C(F)(F)C(F)(F)F`, the outcome was inactive.
With `CCCCCCCCCC` the entry was “inactive”.
With `Cn1cc[nH]c1=S` the entry was “inactive”; with `Cc1ccc(S(=O)(=O)NC(=O)NN2CCCCCC2)cc1`, “inactive”; with `OC[C@H]1O[C@@](CO)(O[C@H]2O[C@H](CO)[C@@H](O)[C@H](O)[C@H]2O)[C@@H](O)[C@@H]1O`, “inactive”.
With `c1ccc2cc3ccccc3cc2c1` the entry was “inactive”.
Regarding `CCn1nc(C)c2c1C(=O)NCC(c1ccc(O)cc1)=N2`, the outcome was inactive.
With `O=C(O)[C@H](O)[C@@H](O)C(=O)O` the entry was “inactive”; with `C=CN1CCCC1=O`, “inactive”; with `CCCCCOC(C)=O`, “inactive”.
The entry for `NCC(F)(F)C(F)(F)C(F)(F)C(F)(F)F` is “inactive”; for `C[C@@H](Oc1ccc(CNC(=O)c2cccnc2Oc2ccc3c(c2)OCO3)c(F)c1)C(=O)O` it is “inactive”; for `CC[C@H](C)C(=O)O[C@H]1C[C@H](O)C=C2C=C[C@H](C)[C@H](CC[C@@H](O)C[C@@H](O)CC(=O)O)[C@H]21` it is “inactive”.
Turning to `CCN(CC)C(=S)SSC(=S)N(CC)CC`, the result was inactive.
With `CC(C)CCCCCCOC(=O)C1CCCCC1C(=O)OCCCCCCC(C)C` (stereo not given) the entry was “inactive”.
For `CCc1ccc(O)c(C(C)(C)C)c1`, the result was inactive.
With `NNC(=O)c1ccncc1` the entry was “inactive”; with `Cc1cccc(O)c1C`, “inactive”; with `CC(C)CC(C)O` (stereo not given), “inactive”.
`O=S(=O)(O)CCC(F)(F)C(F)(F)C(F)(F)C(F)(F)C(F)(F)C(F)(F)F`: the outcome was inactive.
The entry for `CCCC(CCC)C(=O)O` is “inactive”; for `COc1cc(C(C)C)c2c(c1)S(=O)(=O)N(COc1cc(=O)n3cccc(OCCN4CCCCC4)c3n1)C2=O` it is “inactive”.
`OC(CCl)CCl`: the result was inactive.
The entry for `CCOC(N)=O` is “inactive”; for `FC(F)=C(F)C(F)(F)C(F)(F)C(F)(F)C(F)(F)C(F)(F)C(F)(F)F` it is “inactive”.
On to `CCCCCCCC/C=C\CCCCCCCC(=O)OC[C@@H](O)[C@H]1OC[C@H](O)[C@H]1O`, for which the result was inactive.

For the origin of these results see PubChem BioAssay (EPA / NIEHS).
